B2AR ag = beta2AR agonists driving receptor internalization, primary screen, cell-based, FAP fluorogen, flow cytometry | Am2.2-beta2AR cells | Beta-2 adrenergic receptor (Homo sapiens), P07550 | actives 0.43% (n = 340,000) | AID 504454, 2011 | response, % (concentration not given with the values);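 active = response above a set limit, near 3 SD of response in nonfluorescent compounds, cut at about 42% in these data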
HTR2A ag = mouse Htr2a agonists via beta-arrestin recruitment, primary screen, cell-based, luminescence. CHO-K1 mHTR2A beta-arrestin complementation; percent of 30 µM serotonin response. activation, % at 7.6 µM. actives 0.66% (n = 360,000). AID 624169, 2012;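 active = activation above a run cutoff, the mean activation of all tested compounds plus 3 SD, cut at about 14% in these data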;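 note: 0% = plate median of compound wells and 100% = 30 µM serotonin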
Target sequence (P35363 whole entry, looked up): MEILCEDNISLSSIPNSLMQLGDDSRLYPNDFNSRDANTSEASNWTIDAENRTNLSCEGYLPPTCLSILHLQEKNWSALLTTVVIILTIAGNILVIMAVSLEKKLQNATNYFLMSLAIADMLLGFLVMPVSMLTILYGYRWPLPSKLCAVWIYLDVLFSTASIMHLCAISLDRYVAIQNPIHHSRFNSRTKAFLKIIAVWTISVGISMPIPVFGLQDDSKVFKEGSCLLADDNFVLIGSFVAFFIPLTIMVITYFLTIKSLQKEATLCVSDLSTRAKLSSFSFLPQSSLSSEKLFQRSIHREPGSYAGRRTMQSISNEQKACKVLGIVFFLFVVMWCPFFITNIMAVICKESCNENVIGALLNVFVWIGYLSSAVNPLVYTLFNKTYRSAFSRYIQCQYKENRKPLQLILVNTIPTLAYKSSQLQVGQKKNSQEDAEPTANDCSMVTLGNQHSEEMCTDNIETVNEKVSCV
Granule exo inh = LAMP-1 surface exposure blockers, TALL-104 cells – cell-based, flow cytometry, MLPCN library, primary screen. AID 651702, 2012. inhibition, % at 10 µM. TALL-104 LAMP-1 surface exposure; cells stimulated with thapsigargin and PMA. actives 0.66% (n = 360,000);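 active = inhibition above about 55%, limit read from the data; inconclusive = no clear call, values can overlap the other calls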
ABHD5 PLIN5 PPI = ABHD5-PLIN5 interaction inhibitors, primary screen, cell lysate, split luciferase complementation, luminescence. Split G. princeps luciferase complementation, 4 h. inhibition, % at 4 µM. actives 0.78% (n = 360,000). Perilipin-5 (Homo sapiens) + 1-acylglycerol-3-phosphate O-acyltransferase ABHD5 (Homo …;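 active = inhibition above the mean inhibition across every tested compound plus 3 SD, cut at about 22% in these data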;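 note: 0% = DMSO only wells and the 100% control is not disclosed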
NTR1 agonist = agonists of human NTR1, primary screen, imaging, U2OS cells, beta-arrestin-GFP, high content; actives 0.17% (n = 330,000); NTR1-U2OS beta-arrestin-GFP spot imaging, agonist mode; Neurotensin receptor type 1 (Homo sapiens), P30989; activation, % at 20 µM;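 active = activation at or above 40% of the spot to cytoplasm intensity ratio, with at least 20 cells analyzed; inconclusive = wells under 20 cells, flagged as cytotoxic or low count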;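 note: 0% = DMSO without peptide and 100% = 100 nM NTR1 peptide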
OPRM1 ag = OPRM1 agonists via beta-arrestin recruitment, confirmation, counter-screen for mouse HTR2A agonist project, cell-based, luminescence, single concentration | shares compounds with HTR2A ag | U2OS OPRM1 beta-arrestin PathHunter; DMSO 0%, DAMGO 9.3 µM 100% | activation, % at 9.3 µM | actives 5.3% (n = 2,300) | AID 624380, 2012;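 active = mean activation above the mean of DMSO-only wells plus 3 SD, cut at about 0.5% in these data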
HTR2A ag conf = mouse HTR2A agonists, beta-arrestin recruitment, confirmation, cell-based, luminescence, CHO-K1 PathHunter, triplicate. activation, % at 7.6 µM. actives 19% (n = 2,300). shares compounds with HTR2A ag. DMSO 0%, 30 µM serotonin 100%;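 active = mean activation across triplicates above the hit threshold derived in the original primary screen, cut at about 15% in these data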
* marks the source's active call; other numbers are inactive results; u = inconclusive; x = no result shown. An excerpt weighted towards active compounds, which were near 2.3% of everything screened.

SMILES	B2AR ag	HTR2A ag	Granule exo inh	ABHD5 PLIN5 PPI	NTR1 agonist	OPRM1 ag	HTR2A ag conf
COc1ccc(NC(=S)N2CCN(Cc3cccc(F)c3)CC2)c(OC)c1	2.7	-3.0	0.9	-1.2	-0.1	x	x
O=S(=O)(Nc1ccc2oc(-c3ccccc3)nc2c1)c1ccccc1	0.3	15.2*	0.7	4.2	6.3	0.3	4.5
O=C(CCC(=O)N1CCCc2ccccc21)N1CCN(S(=O)(=O)c2ccccc2)CC1	0.6	-0.8	0.6	-3.4	0.2	x	x
C#CCOC(=O)CCCC(=O)Nc1ccccc1OC	-3.0	18.2*	-2.6	-5.7	-1.8	-0.2	-0.2
Nc1c(-c2ccc(Cl)cc2)nnn1-c1ccccc1	-1.4	-2.8	-1.1	-3.3	-0.4	x	x
Cc1cccc2sc(N(CCN(C)C)C(=O)/C=C/c3cccs3)nc12	13.1	-6.2	-11.8	18.6	12.4	x	x
c1ccc(CCNc2ccc3nncn3n2)cc1	7.7	16.2*	3.4	5.3	-0.4	-0.5	-5.6
O=C(CN(c1ccc(F)cc1)S(=O)(=O)c1ccc2c(c1)OCCO2)N1CCOCC1	-3.2	25.4*	-2.7	3.7	-1.3	-0.6	-2.5
Cn1c(N)c(C(=O)COC(=O)CNC(=O)c2ccc(Cl)cc2Cl)c(=O)n(C)c1=O	-3.6	14.5*	-0.7	2.1	-1.1	-0.3	-1.7
NS(=O)(=O)Cc1noc2ccccc12	-4.8	9.3	5.7	5.6	0.7	x	x
c1ccc(COc2ccc(Nc3ncnc4nc[nH]c34)cc2)cc1	0.5	16.8*	-2.2	4.4	1.2	-0.6	-7.2
COCCCNC(=O)c1ccc2c3c(onc13)-c1ccccc1C2=O	23.2	4.7	53.7	-11.2	-0.5	x	x
c1ccc2c(c1)[nH]c1c(N3CCSCC3)ncnc12	8.1	15.0*	0.8	2.7	-0.9	-0.1	-1.8
CC1(C)Cc2c(C#N)c(N3CCCC3)nc(-c3ccco3)c2CO1	3.3	-0.7	3.1	18.8	2.1	x	x
CC(CN1CCCCC1)C(=O)NNC(=O)C12CC3CC(CC(C3)C1)C2 (configuration not stated)	8.1	16.0*	-3.6	2.1	-0.9	-0.4	-2.9
CC(C)C1CCN(C(=O)C2CCC(=O)N(CCc3ccc(Cl)cc3)C2)CC1 (configuration not stated)	-10.8	0.4	0.5	6.7	2.7	x	x
O=C(Nc1ccccc1C(F)(F)F)c1cnccn1	10.7	19.0*	1.6	-1.7	-1.5	-0.7	2.0
O=C1c2ccccc2NC(c2ccccc2)N1Cc1ccccc1 (configuration not stated)	9.0	2.6	16.1	1.1	-0.1	x	x
Cn1c(=O)c2c(ncn2CC(=O)OCC(=O)Nc2cccc(C#N)c2)n(C)c1=O	x	1.7	-10.2	4.7	x	x	x
O=C(COc1coc(CN2CCN(c3ccccc3F)CC2)cc1=O)NC1CCCC1	-0.7	-0.5	3.4	6.2	-0.3	x	x
O=C(Nc1ccc2oc(-c3cccnc3)nc2c1)c1ccco1	-15.9	14.6*	-2.0	4.1	-1.1	-0.6	-3.4
CC(C)(C)S(=O)N1Cc2cc(C(=O)NCc3ccc(Oc4ccccc4)cc3)nc(-c3cccc(-c4cc5ccccc5o4)c3)c2[C@H]1CCO (some centres not stated)	x	0.2	-1.8	8.1	x	x	x
CCC(CO)Oc1cc(NCc2ccccn2)c2ncn(C(C)C)c2c1 (configuration not stated)	-9.4	-3.6	2.2	-7.8	-1.7	x	x
O=C(COc1ccc(Cl)cc1Cl)Nc1c(-c2cccs2)nc2ccccn12	6.8	-0.2	2.5	4.0	0.2	x	x
NC(=S)NN=C(c1ccc(F)cc1)C1CC1	0.0	2.5	-0.5	-3.1	x	x	x
SMILES	B2AR ag	HTR2A ag	Granule exo inh	ABHD5 PLIN5 PPI	NTR1 agonist	OPRM1 ag	HTR2A ag conf
Cc1c(/C=N/NC(=O)c2ccc(O)cc2)c2ccccn2c1C(=O)c1ccc(F)cc1	18.2	-5.0	23.3	-9.2	6.0	x	x
Cc1ccc(C)c(N2N=C(C(=O)Nc3cccnc3)CCC2=O)c1	-3.4	15.3*	-4.0	2.3	3.9	-0.6	-1.9
c1ccc(Nc2nc(N3CCCCC3)nc(N3CCNCC3)n2)cc1	-1.6	54.7*	9.1	2.7	2.8	-0.5	31.1*
COc1ccc(Cc2c(O)nc(SCC(C)C)[nH]c2=O)cc1	0.3	14.5*	-1.5	1.3	0.8	-0.6	-2.2
COc1ccc(OC)c(C2/C(=C(/O)c3ccc(C)cc3)C(=O)C(=O)N2Cc2ccco2)c1 (configuration not stated)	1.2	1.4	-14.3	-5.4	-1.4	x	x
c1ccc2cc(CN3CCOCC3)ccc2c1	1.0	20.0*	0.8	8.6	-1.3	-0.6	-4.0
Cc1ccccc1NC(=S)NC(NC(=O)c1ccco1)C(Cl)(Cl)Cl (configuration not stated)	3.9	16.8*	7.9	3.4	0.6	-0.6	-5.6
COc1ccc(NC(=S)N(CCc2c(C)[nH]c3ccc(C)cc23)Cc2ccco2)cc1	2.4	23.3*	-6.8	-3.7	3.7	-0.4	-3.3
CC(=O)N1CCN(C(=O)c2ccc(Cl)c(NC(=O)c3cccs3)c2)CC1	-9.4	14.7*	-1.7	4.9	0.0	-0.6	-2.5
Clc1cccc(Nc2nc(-c3ccncc3)nc3ccccc23)c1	6.2	-1.3	43.9	-4.5	3.0	x	x
O=C1CN(C(=O)C2CCC(=O)N(CCc3ccc(Cl)cc3)C2)CCN1 (configuration not stated)	-16.3	16.7*	3.1	0.6	-0.3	-0.6	2.2
CCOC(=O)C1CCCN(C(=O)COc2ccc(N(C)S(=O)(=O)c3ccc(F)cc3)cc2)C1 (configuration not stated)	7.1	8.3	6.0	-2.6	0.0	x	x
Cc1ccc(S(=O)(=O)N2CCOCC2)cc1NC(=O)COC(=O)COc1cccc2c1OC(C)(C)C2	1.3	-5.3	4.9	2.2	-0.4	x	x
CCC(CC)C(=O)NCCc1cc2ccc(C)cc2[nH]c1=O	4.6	21.3*	6.7	1.6	1.4	-0.3	-5.4
C[C@@]12CCC3[C@@](CCC4[C@@]3(C)CCC[C@@]4(C)C(=O)N3CCCCC3)(CC1=O)C2 (some centres not stated)	-7.0	14.4*	0.7	-3.8	7.7	-0.3	-5.1
CSc1ncc(Cl)c(C(=O)Nc2ccc(NC(C)=O)cc2)n1	0.7	-1.9	-2.4	-2.3	2.8	x	x
Cc1cc2nc(N3CCN(C(=O)c4ccco4)CC3)sc2cc1C	1.2	6.7	-7.0	4.8	1.0	x	x
